# Bioassay records deposited in PubChem BioAssay by National Center for Advancing Translational Sciences (NCATS).
# Rows were chosen to be rich in hits. Some 19% of all compounds tested hit in one or more screens of this group.
# TDP1 cell noCPT: qHTS for Inhibitors of human tyrosyl-DNA phosphodiesterase 1 (TDP1): qHTS in cells in absence of CPT; DT40 Tdp1-/- hTDP1 cells, no CPT, ATP luminescence, 48 h; Potency, µM (titrated, usually from 46.2 µM), for the others: at the top dose activity change, negative = growth inhibition, most hits filed as inhibitors; hit rate 15% among 420,000; also: potency is read from the fitted curve at half-maximal effect; nearly all actives have a fitted effect of over 55% in size
#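 Readout: luminescence from CellTiter-Glo after 30 min in the dark at RT. Cells: DT40 Tdp1-/- with stable hTDP1, 400/well. Exposure: compounds alone, ≥48 hr, 37 °C.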
# TDP1 cell CPT: qHTS for Inhibitors of human tyrosyl-DNA phosphodiesterase 1 (TDP1): qHTS in cells in presence of CPT; AID 686979, 2013; Potency, µM (titrated, usually from 46.2 µM), inactives show at the top dose activity change, negative = growth inhibition, usual class: inhibitors; hit rate 12% among 420,000; chicken DT40 Tdp1-/-;hTDP1 cells + 20 nM CPT, ATP luminescence, 48 h; also: potency is read from the fitted curve at half-maximal effect; nearly all actives have a fitted effect of over 55% in size
#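 Chicken DT40 Tdp1-/- cells complemented with human TDP1, 400 cells/well, exposed to compounds plus 20 nM camptothecin for at least 48 h at 37 C; viability read as ATP content by CellTiter-Glo luminescence.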
# IL-1B inflam inh: qHTS for Inhibitors of Inflammasome Signaling: IL-1-beta AlphaLISA Primary Screen; THP-1 LPS/ATP IL-1B secretion, AlphaLISA, 16 h; stronger effect = lower value; activity change, % at 57.5 µM; hit rate 4.7% among 360,000; in the data active = activity change below about -50%; inconclusive = mostly about -30% to -49%
#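 Secreted IL-1B measured by AlphaLISA bead assay after 16 h compound exposure of THP-1 cells; compounds (final up to 57.5 uM) added 1 h before LPS (250 ng/mL) and ATP (1.25 mM) stimulation; lower signal means less secretion.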
# HT1080-NT tox: qHTS for induction of synthetic lethality in tumor cells producing 2HG: qHTS for the HT-1080-NT fibrosarcoma cell line | HT-1080-NT fibrosarcoma viability, CellTiter-Glo ATP luminescence, 48 h | Potency, µM (series often up to 46.1 µM), inactives show at the highest dose activity, negative = less viability, hits mostly cytotoxic | hit rate 1.6% among 360,000 | AID 686970, 2013;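 also: NT is the 2HG producing partner of a matched IDH1 knockdown line; potency is read from the fitted curve at half-maximal effect; 0% = DMSO-treated cells and -100% = media-only wells without cells; nearly all actives have a fitted effect of over 55% in size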
#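 A 48-hour cytotoxicity screen used HT-1080-NT cells plated 2 hours before compound delivery. ATP-based CellTiter-Glo luminescence measured viability, normalized to DMSO and no-cell controls.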
# HT1080 IDH1KD tx: qHTS for induction of synthetic lethality in tumor cells producing 2HG: qHTS for the HT-1080-IDH1KD cell line; HT-1080 IDH1 knockdown viability, ATP luminescence, 48 h; Potency, µM (doses to about 46.1 µM), inactives show at the highest dose activity, negative = toxicity, usual class: cytotoxic; hit rate 2% among 360,000;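 also: potency is read from the fitted curve at half-maximal effect; 0% = DMSO wells and -100% = cell-free medium wells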
#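 Using the IDH1-knockdown HT-1080 line run in the same batch and compound series as the NT line, viability after 48 h at 37 °C was determined by CellTiter-Glo luminescence and expressed as % activity.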
# ELG1 repair inh: qHTS screen for small molecules that inhibit ELG1-dependent DNA repair in human embryonic kidney (HEK293T) cells expressing luciferase-tagged ELG1; AID 504467, 2011; hit rate 2.3% among 330,000; HEK293T ELG1-luciferase reporter, luminescence, 16 h; DNA damage induced by 5-fluorouridine; Potency, µM (highest dose often 46.1 µM), without a hit: at the highest dose activity change, negative = inhibition, actives largely listed as inhibitors; also: potency is read from the fitted curve at half-maximal effect; nearly all actives have a fitted effect of over 55% in size
#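 Overnight (16 hr) co-exposure of 2,000 cells/well to 5-fluorouridine and compound at 37 °C preceded detection. Luciferase was quantified via ONE-Glo luminescence; loss of signal denotes inhibition.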
# Active calls of the source: *; ? = inconclusive; nt = not tested or not shown. Unless noted, calls follow the shape of the dose curve; as a rule, active = well fitted curve in the direction sought with a large enough effect; inconclusive = small, poorly fitted or top-dose-only effect, or another doubt; inactive = no such curve, though single readings can be large; an effect the other way counts as inactive or inconclusive. Unless noted, % is scaled to controls: 0 for no effect and ±100 for the full control effect.
SMILES,TDP1 cell noCPT,TDP1 cell CPT,IL-1B inflam inh,HT1080-NT tox,HT1080 IDH1KD tx,ELG1 repair inh
O=C(C1=C[C@H](c2ccc(Br)cc2)C[C@H](OCCCCO)O1)N1CCN(Cc2ccc3c(c2)OCO3)CC1,16µM*,18µM*,?,-19%,-18%,?
COc1ccc(N2CCN(C(=O)c3ccc(COc4ccc([N+](=O)[O-])cc4)o3)CC2)cc1,10µM*,10µM*,-27,-2%,-14%,21µM*
COc1ccc(OC)c(/C=C/C(=O)N(C)CC(=O)Nc2ccc(C)cc2)c1,10µM*,6.5µM*,-4,7%,-2%,-15%
Cc1cc(-c2ccc(C)c(S(=O)(=O)NCC3CCN(Cc4ccccc4F)CC3)c2)on1,23µM*,18µM*,?,?,-23%,?
CSc1nnc(-c2ccco2)n1-c1ccccc1,?,18µM*,5,8%,16%,0%
Cc1cc(C(=O)NCc2nnc3n2CCN(Cc2ccc4c(c2)Cc2ccccc2-4)CC3)c(C)o1,16µM*,?,nt,nt,nt,nt
COC(=O)[C@]1(Cc2ccccc2)N[C@H](CN(C)S(=O)(=O)c2ccc(C(C)(C)C)cc2)[C@@H]2C(=O)N(Cc3ccccc3)C(=O)[C@@H]21,?,?,-22,-3%,-1%,-1%
O=C(NCCCN1CCOCC1)c1sc2cc([N+](=O)[O-])ccc2c1Cl,?,-29%,16,-12%,-10%,5%
O=C(C[C@H]1C/C=C\C[C@H](NC(=O)OCC2c3ccccc3-c3ccccc32)C(=O)O[C@H](c2ccccc2)CNC1=O)N[C@H](CO)Cc1ccccc1,3.7µM*,3.3µM*,24,12µM*,15µM*,?
Cc1ccc(NC2CCCN(C(=O)CCc3ccncc3)C2)cc1C (stereo unspecified),-10%,-28%,35,19%,14%,-9%
CCOC(=O)c1c(NC(=O)CSc2nnc(-c3ccc(C)cc3)o2)sc(C(C)=O)c1C,-25%,?,-19,1%,3%,7%
CCn1c(=O)n(CC)c2cc(N3CCCC3)c(NC(=O)c3ccc(C)c([N+](=O)[O-])c3)cc21,7.3µM*,6.5µM*,66,15%,0%,?
CC(=O)c1c(N2CCN(c3ccccn3)CC2)nc(=S)n(-c2ccccc2)c1C,?,-11%,-11,4%,-24%,0%
COc1ccccc1NS(=O)(=O)c1cccc(NC(=O)CCNC(=O)c2ccccc2OC)c1,-89%,?,5,-4%,-2%,?
Clc1cccc(-c2nnc(SCc3nc4ccccc4[nH]3)n2Cc2ccco2)c1,?,?,-27,-8%,-27%,0%
CCCc1cc(=O)[nH]c(Nc2ccc(O)cc2C)n1,7%,-14%,nt,nt,nt,nt
COc1ccc(Cc2noc(CN3CCCC(OCc4ccccn4)C3)n2)cc1OC (stereo unspecified),-22%,10%,0,0%,4%,-3%
Cc1cccc(NC(=O)c2ccc(S(=O)(=O)NCc3cccnc3)cc2)c1,?,1%,46,-1%,-14%,15µM*
CC(SC1=NCCN1S(=O)(=O)c1ccccc1)c1ccccc1 (stereo unspecified),0%,-18%,14,12%,-1%,9%
CCN1C(C(=O)c2ccccc2)=C(OC(=O)COc2ccc(OC)cc2)c2ccccc2S1(=O)=O,4.6µM*,5.2µM*,nt,nt,nt,nt
COc1cccc(-c2cn(C[C@H]3CC[C@@H]([C@@H]4CC[C@H](Cn5cc(-c6cccc(OC)c6)nn5)O4)O3)nn2)c1,16µM*,?,9,-1%,-3%,?
Cc1ccc(NC(=O)CNc2ccc(OC(C)C)cc2)cc1,23µM*,?,-18,3%,12%,-4%
